Source: PubChem BioAssay (National Center for Advancing Translational Sciences (NCATS))
NS1 function inh = qHTS Assay for Inhibitors of Influenza NS1 Protein Function; Potency, µM (top dose mostly 46.1 µM), inactives show top-dose activity, positive = more growth; hit rate 0.4% among 270,000; calls by dose curve; note: potency is the fitted concentration of half-maximal effect; actives are rising curves; nearly all actives have a fitted effect of over 50% in size
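S. cerevisiae expressing influenza A NS1, grown in glucose, washed, then diluted 1:100 into pH 6.0 -URA galactose medium with 23 nl compound. Growth recovery read as OD600; NS1-free strain serves as control.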
Pf growth 96h = Primary qHTS for delayed death inhibitors of the malarial parasite plastid, 96 hour incubation; Potency, µM (top dose mostly 28.7 µM), inactives show at the highest dose activity change, negative = inhibition, hits mostly inhibitors; P. falciparum luciferase reporter growth, 96 h; hit rate 6.9% among 320,000; AID 504834, 2011; note: potency is the fitted concentration of half-maximal effect; % is set by controls: 0 for no effect and ±100 for the full control effect
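Readout is luminescence from an integrated firefly luciferase in P. falciparum. Red cells, 2% hematocrit and 0.05% parasitemia final, were cultured with compound through two parasite generations (96 hours) at 37 C, 5% CO2.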
Pf growth 48h = Primary qHTS for delayed death inhibitors of the malarial parasite plastid, 48 hour incubation; AID 504832, 2011; hit rate 5.9% among 310,000; P. falciparum luciferase growth in erythrocytes, 48 h; Potency, µM (doses to about 28.7 µM), inactives show top-dose activity change, negative = inhibition, usual class: inhibitors; note: potency is the fitted concentration of half-maximal effect; % is set by controls: 0 for no effect and ±100 for the full control effect
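First compound was added to culture medium, then infected red cells at 0.1% parasitemia and 2% hematocrit (final). After incubation at 37 C under 5% CO2, luciferase detection reagent was dispensed and light output recorded.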
Shiga inhibitor = A qHTS for Small Molecule Inhibitors of Shiga Toxin | hit rate 9.2% among 290,000 | inhibition, % at 38.7 µM | Vero cells, Shiga toxin protein synthesis inhibition reporter; in the data active = inhibition mostly above about 28%, no sharp cut-off; inactive = mostly below about 43%; note: 0% is about no effect
CHX counter = Cycloheximide Counterscreen for Small Molecule Inhibitors of Shiga Toxin; cell reporter, cycloheximide protein synthesis inhibition counterscreen; max response, %; hit rate 12% among 300,000; in the data active = max response mostly above about 13%, no sharp cut-off; inactive = mostly below about 14%; note: read at 38.3 µM for the half of the compounds with a filed dose; 0% is about no effect
An asterisk follows results filed as active; i = inactive; ? = inconclusive; . = no result shown; + = active, no number; [ ] = remark or other dose. Compounds with a hit are over-represented: about 21% of the library has one in this group of screens. Unless noted, calls come from the whole dose curve; as a rule, active = well fitted inhibition curve with a large enough effect; inconclusive = small, poorly fitted or top-dose-only effect, or another doubt; inactive = no such curve, though single readings can be large or run the other way.

SMILES	NS1 function inh	Pf growth 96h	Pf growth 48h	Shiga inhibitor	CHX counter
S=C(NCCc1ccccc1)NCc1cccc(Cl)c1	-6%	?	5%	23*	19
O=C(NCC(=O)N1CCOCC1)c1ccc(Cl)cc1	8%	6%	34%	35	18*
COC(=O)CSc1nnc2cc(C)c3ccccc3n12	-42%	-27%	33%	-4	8
COc1ccc2cc(C(c3nnnn3Cc3ccc(F)cc3)N3CCCCCC3)c(=O)[nH]c2c1 (stereo unspecified)	-12%	.	12µM*	35	-2
Clc1ccc2c(c1)C(c1cccs1)=NNC(c1cccnc1)=N2	19%	1.7µM*	-7%	12	-4
COC(=O)[C@@]1(Cc2ccc(F)cc2)[C@H]2c3cc(C(=O)N4CCCC4)n(CCc4ccccn4)c3C[C@H]2CN1C(=O)c1ccccc1	-43%	2.1µM*	3.3µM*	-14	-2
COc1ccc(/C=N/NC(=O)c2ccccc2O)cc1COc1ccccn1	-7%	0%	-18%	41*	23*
O=C(Cc1ccc(F)cc1)N1CCC(CC2CC(c3cccc(Br)c3)=NO2)(C(=O)NCC2CCCCC2)CC1 (stereo unspecified)	6%	1.2µM*	?	-2	-3
O=C(c1c[nH]c(C(=O)N2CCN(c3ccccc3F)CC2)c1)c1cccc(Cl)c1Cl	-6%	?	0%	-15	10
CCN(CC)S(=O)(=O)c1cccc(NC(=O)CN(C)Cc2cccc(OC)c2)c1	0%	?	?	-19	-4
CCOC(=O)Cn1nnc(-c2ccccc2)n1	-2%	?	-15%	11	-3
COc1ccc(NC(=O)C(=S)NC2CCCCC2)cc1	0%	18%	117%	118*	47*
CC(C)(C)NC(=O)COC(=O)/C=C/c1ccc(F)cc1	1%	78%	31%	43	24*
CC1CCCCC1NC(=O)c1cn(C)c2ccc(S(=O)(=O)N3CCCC3)cc2c1=O (stereo unspecified)	6%	1%	8.3µM*	-13	-3
CN(c1ccc(OCC(=O)OCC(=O)Nc2ccc(F)cc2)cc1)S(=O)(=O)c1ccc(Cl)cc1	-12%	?	-7%	-14	-5
CCOc1ccc(N(C(=O)OC(C)(C)C)C(=O)c2ccc(O[Si](C)(C)C(C)(C)C)cc2)c(I)c1	.	.	.	9	7
COc1ccc(N(CC(=O)NCc2ccc(F)cc2)S(=O)(=O)c2c(C)noc2C)cc1	7%	10µM*	5%	-3	-11
Cc1ccc2oc(=O)c(/C=C(\O)c3ccccc3)nc2c1	.	24%	17%	19	2
COc1ccc(Br)cc1S(=O)(=O)NCCCN1CCOCC1	1%	-5%	-10%	11	-3
CC(=O)c1ccc(N/N=C2/CCCNC2=O)cc1	-3%	-10%	?	45	22*
O=C1CC(c2ccco2)CC2=C1C(c1ccccc1)n1nc(C(F)(F)F)nc1N2 (stereo unspecified)	8%	.	9.3µM*	7	4
C=C1CC2C(=O)N(Cc3ccccc3)C(C(=O)OCC)(C(=O)OCC)C1N2C(=O)OC(C)(C)C (stereo unspecified)	.	.	.	-4	3
COc1ccc(C)cc1NC(=O)CCS(=O)(=O)c1ccc2c(c1)oc(=O)n2C	0%	-4%	5%	-2	-12
COc1cc(NC(=O)c2cccs2)ccc1NC(=O)c1cc2ccccc2o1	14%	-2%	16%	11	-4
COC(=O)c1ccc(C)c(NC(=O)c2nn(C)c(=O)c3ccccc23)c1	7%	13µM*	?	30	0
SMILES	NS1 function inh	Pf growth 96h	Pf growth 48h	Shiga inhibitor	CHX counter
CC1CCCN(S(=O)(=O)c2cc3c4c(c2)CCN4C(=O)CC3)C1 (stereo unspecified)	.	-25%	-13%	.	.
Oc1ccc(/C=N/NC(=S)Nc2cccnc2)c(O)c1	5%	0%	6.6µM*	52*	29*
O=C(CSc1n[nH]c(-c2ccncc2)n1)c1ccccc1	-7%	-24%	-24%	21	-1
CC1(C)Cn2c(nc(=O)c3c2NCN(CCc2ccccc2)C3)S1	.	?	12%	-12	-3
O=C(NC(=S)NCCC1=CCCCC1)c1ccc(Br)o1	-1%	15%	18%	72	25
Cc1cccc(N2C(=O)CN(Cc3sccc3C)C2=S)c1	1%	-4%	?	-5	6
O=C(O)c1cccc(-c2ccc(/C=N/NC(=O)C3COc4ccccc4O3)o2)c1 (stereo unspecified)	-5%	-5%	0%	+	56*
CCOc1cc(N2CCOCC2)c(OCC)cc1NC(=O)COc1cccc(CC)c1	.	?	10µM*	.	.
COc1cc(C(=O)NCCC(c2ccccc2)c2ccccc2)cc(OC)c1OC	19%	-28%	?	-13	-1
CC(C)CCNC(=O)C1CCN(c2nnc(-n3cccc3)s2)CC1	-5%	-31%	-9%	22	2
